Out of some 13,000 compounds screened, about 3,200 (25%) showed an effect of 50% or more. This is one part of the list.
System: P. falciparum stage V gametocytes
Design: BacTiter-Glo ATP luminescence viability of purified stage V gametocytes in 384-well plates, per cent inhibition versus DMSO
Settings: 48 h, 5 µM; inhibitor

Going from `Nc1nc(N)c2c(Oc3cccc(Cl)c3)cccc2n1` [TCMDC-137741] to `Cc1nc2nc(N)nc(N)c2c(C)c1Cc1ccc(C(F)(F)F)cc1` [TCMDC-137656], the “% Inhibition” value rises from -2.704% to -0.8923%.

Compared with `CCCCCN1CCCC1CNS(=O)(=O)c1ccc(C(=O)Nc2cccc(C(F)(F)F)c2)cc1` (centres unmarked) [TCMDC-133688], `CC(C)NCc1ccc(-c2cccc(NC(=O)c3ccc(F)cc3)c2)cc1` [TCMDC-132635] is higher in “% Inhibition” value: -7.266% for the first, 20.54% for the second.

Compared with `CN1CCc2cc(CN3CC4(C)CC3CC(C)(C)C4)c(O)cc2C(c2ccccc2)C1` (centres unmarked) [TCMDC-131903], `Cc1cc(CNC(c2ccccc2)C2CCC2)cc(C)c1O` (centres unmarked) [TCMDC-134518] is higher in “% Inhibition” value: -50.67% for the first, -25.25% for the second.

Compared with `CC(C)NCc1ccc(-c2ccc(NC(=O)c3cccc(C#N)c3)cc2)cc1` [TCMDC-132595], `CC(C)NCc1ccc(-c2cccc(NC(=O)c3cccc(C#N)c3)c2)cc1` [TCMDC-132649] is lower in “% Inhibition” value: 51.63% for the first, 48.87% for the second.

Compared with `CC(C)NCc1cccc(-c2ccc(NC(=O)c3ccc(F)cc3)cc2)c1` [TCMDC-132666], `CC(C)NCc1cccc(-c2ccc(NC(=O)c3ccc(C#N)cc3)cc2)c1` [TCMDC-132669] is higher in “% Inhibition” value: -42.89% for the first, -2.892% for the second.

First: CC(C)NCc1ccc(-c2cccc(NC(=O)c3ccc(C#N)cc3)c2)cc1 [TCMDC-132638]
Second: CC(C)NCc1ccc(-c2cccc(NC(=O)c3ccc(Cl)cc3)c2)cc1 [TCMDC-132629]
The “% Inhibition” value of the first is higher: 83.96% for the first, -59.93% for the second.

Going from `CC(C)NCc1cccc(-c2ccc(NC(=O)c3cccc(C#N)c3)cc2)c1` [TCMDC-132672] to `CC(C)NCc1cccc(-c2cccc(NC(=O)c3cccc(C#N)c3)c2)c1` [TCMDC-132662], the “% Inhibition” value rises from -57.78% to 13.1%.

First: CC(C)NCc1ccc(-c2ccc(NC(=O)c3ccc(C#N)cc3)cc2)cc1 [TCMDC-132589]
Second: CC(C)NCc1cccc(-c2cccc(NC(=O)c3ccc(C#N)cc3)c2)c1 [TCMDC-132656]
The “% Inhibition” value of the first is lower: 83.96% for the first, 89.01% for the second.

Compared with `CN1CCCN(Cc2ccc(-c3ccc(NC(=O)c4ccc(C#N)cc4)cc3)cc2)CC1` [TCMDC-132588], `CN1CCN(Cc2cccc(-c3ccc4c(Nc5ccc(F)cc5Cl)ccnc4c3)c2)CC1` [TCMDC-138417] is higher in “% Inhibition” value: 15.04% for the first, 75.62% for the second.

First: COc1cccc(C(=O)NCCOc2ccccc2)c1Oc1ccccc1 [TCMDC-141238]
Second: N#Cc1ccccc1Sc1ccccc1C(=O)Nc1ccc2ccccc2n1 [TCMDC-125464]
The “% Inhibition” value of the first is lower: 4.712% for the first, 33.3% for the second.

First: Nc1ncc(-c2cn[nH]c2)cc1-c1nc2ccc(Cl)cc2[nH]1 [TCMDC-133560]
Second: Fc1ccc(Nc2ccnc3cc(I)ccc23)c(Cl)c1 [TCMDC-138387]
The “% Inhibition” value of the first is lower: -7.229% for the first, 14.07% for the second.

Compared with `C=CCc1cc(Cc2cnc(N)nc2N)cc(CCC)c1OC` [TCMDC-138039], `CCOc1cc(Cc2cnc(N)nc2N)ccc1OC` [TCMDC-137931] is higher in “% Inhibition” value: 23.16% for the first, 24.72% for the second.

Compared with `O=C(O)c1ccc(-c2cnc3ccc(NC4CCC(O)CC4)nn23)cc1` (centres unmarked) [TCMDC-136692], `O=C(/C=C/c1ccsc1)NC1CCC(CN2CCC(c3c[nH]c4ccccc34)CC2)CC1` (centres unmarked) [TCMDC-140294] is lower in “% Inhibition” value: 8.489% for the first, -21.49% for the second.

Compared with `Cc1c(C)n(C2CCCC2)c2ncnc(OC3CCN(CC(=O)NC4CC4)CC3)c12` [TCMDC-133310], `O=C(/C=C/c1cc([N+](=O)[O-])ccc1Cl)NC1CCC(CN2CCC(c3c[nH]c4ccccc34)CC2)CC1` (centres unmarked) [TCMDC-139907] is lower in “% Inhibition” value: -5.87% for the first, -55.07% for the second.

Compared with `Cn1nccc1C(=O)NCCNCc1ccc(-c2cccc(-c3nc4cc(F)ccc4[nH]3)c2)cc1.O=C(O)C(F)(F)F` [TCMDC-133016], `Fc1ccc2[nH]c(-c3cccc(-c4cccc(CNCC5CCCO5)c4)c3)nc2c1.O=C(O)C(F)(F)F` (centres unmarked) [TCMDC-133091] is lower in “% Inhibition” value: -24.65% for the first, -32.27% for the second.

Going from `COc1ccc2nccc([C@@H](O)CN3CCC(NC/C=C/c4cccnc4)CC3)c2c1` [TCMDC-140747] to `COc1ccc(Nc2nccc(N3CCC(NC(=O)Nc4cccc(C(C)=O)c4)C3)n2)cc1` (centres unmarked) [TCMDC-133610], the “% Inhibition” value falls from -1.69% to -16.63%.

First: Cc1cc(C2CCCCN2C)ccc1-c1ccc(C(=O)N2CCc3cc4c(cc32)C2(CCN(C)CC2)CO4)cc1 (centres unmarked) [TCMDC-139081]
Second: Cc1cc(-c2ncc[nH]2)ccc1-c1ccc(C(=O)N2CCc3cc4c(cc32)C2(CCN(C)CC2)CO4)cc1 [TCMDC-139079]
The “% Inhibition” value of the first is higher: 76.58% for the first, -8.812% for the second.

Going from `COc1cc2c(cc1N1CC(C)NC(C)C1)N(C(=O)c1ccc(-c3ccc(-c4ncc[nH]4)cc3C)cc1)CC2` (centres unmarked) [TCMDC-141160] to `CN1CCN(Cc2cccc(-c3ccc4c(Nc5cc(O)c(Cl)cc5F)ccnc4c3)c2)CC1` [TCMDC-138430], the “% Inhibition” value rises from 13.02% to 33.23%.

Compared with `CCOC(=O)NCCSC(C)(C)[C@H](NC(=O)[C@H](Cc1cc2ccccc2s1)[C@H](CC)N(O)C=O)C(=O)Nc1nccs1` [TCMDC-137792], `CCCCNC(=O)[C@@H](NC(=O)c1ccc(O)c(-c2ccc(Cl)c(Cl)c2)c1)C(C)C` [TCMDC-140839] is higher in “% Inhibition” value: 7.703% for the first, 36.3% for the second.

First: COCCNCc1cccc(-c2ccc3c(Nc4ccc(F)cc4Cl)ccnc3c2)c1 [TCMDC-138415]
Second: CN(C)CCNCc1cccc(-c2ccc3c(Nc4ccc(F)cc4Cl)ccnc3c2)c1 [TCMDC-138412]
The “% Inhibition” value of the first is lower: 42.47% for the first, 66.82% for the second.

Going from `CN(C)CCN(C)Cc1cccc(-c2ccc3c(Nc4cc(O)c(Cl)cc4F)ccnc3c2)c1` [TCMDC-138432] to `CN(C)CCNCc1cccc(-c2ccc3c(Nc4cc(O)c(Cl)cc4F)ccnc3c2)c1` [TCMDC-138413], the “% Inhibition” value rises from 25.38% to 57.17%.

Going from `CN(C)CCN(C)Cc1cccc(-c2ccc3c(Nc4ccc(F)cc4Cl)ccnc3c2)c1` [TCMDC-138416] to `Fc1ccc(Nc2ccnc3cc(-c4cccc(CN5CCCCC5)c4)ccc23)c(Cl)c1` [TCMDC-138418], the “% Inhibition” value falls from 87.2% to 24.75%.

First: CN(C)CCNCc1ncsc1-c1ccc2c(Nc3ccc(F)cc3Cl)ccnc2c1 [TCMDC-138466]
Second: COCCNCc1cccc(-c2ccc3c(Nc4cc(O)c(Cl)cc4F)ccnc3c2)c1 [TCMDC-138429]
The “% Inhibition” value of the first is lower: 30.52% for the first, 38.53% for the second.

Compared with `CS(=O)(=O)CCNCc1cccc(-c2ccc3c(Nc4cc(O)c(Cl)cc4F)ccnc3c2)c1` [TCMDC-138435], `O=C(NC1CCCc2ccccc21)[C@@H]1CCCN1C(=O)c1ccc(O)c(-c2ccc(Cl)c(Cl)c2)c1` (some centres unmarked) [TCMDC-140867] is higher in “% Inhibition” value: -21.48% for the first, 31.83% for the second.

Going from `N=C(N)c1cccc(-c2cc(-c3cccc(C(=N)N)c3)on2)c1` [TCMDC-137789] to `COC(=O)c1ccc(CC(C)NCC(O)c2cccc(SC(F)(F)F)c2)cc1` (centres unmarked) [TCMDC-131494], the “% Inhibition” value rises from 11.2% to 25.48%.

First: CCCCOP(=O)(COc1ccc(CCN(CC(O)COc2cccc3[nH]c4ccccc4c23)CC(O)COc2cccc3[nH]c4ccccc4c23)cc1)C1CCCCC1 (centres unmarked) [TCMDC-139016]
Second: O=C(C=Cc1ccc(-c2ccccc2)cc1)N1CCC(CCN2CCC(c3c[nH]c4ccccc34)CC2)CC1 [TCMDC-139941]
The “% Inhibition” value of the first is lower: 44.85% for the first, 105.7% for the second.

Compared with `COc1cc(Cc2cnc(N)nc2N)cc(OCCCOc2ccccc2)c1OC` [TCMDC-137687], `COc1ccc(C=CC(=O)N2CCC(CN3CCC(c4c[nH]c5ccccc45)CC3)CC2)cc1OC` [TCMDC-139944] is lower in “% Inhibition” value: 38.19% for the first, -13.45% for the second.

Compared with `O=C(/C=C/c1ccc(F)c(C(F)(F)F)c1)N1CCC(CN2CCC(c3c[nH]c4ccccc34)CC2)CC1` [TCMDC-140384], `COc1cc(C=CC(=O)N2CCC(CN3CCC(c4c[nH]c5ccccc45)CC3)CC2)ccc1O` [TCMDC-139913] is lower in “% Inhibition” value: -23.83% for the first, -95.05% for the second.

Going from `Cc1ccc(/C=C/C(=O)N2CCC(CCN3CCC(c4c[nH]c5ccccc45)CC3)CC2)cc1C` [TCMDC-139762] to `O=C(C=Cc1ccc(Br)cc1)N1CCC(CCN2CCC(c3c[nH]c4ccccc34)CC2)CC1` [TCMDC-139939], the “% Inhibition” value rises from 46.51% to 87.97%.

Compared with `O=C(/C=C/c1ccsc1)N1CCC(CCN2CCC(c3c[nH]c4ccccc34)CC2)CC1` [TCMDC-140263], `O=C(/C=C/c1ccccc1O)N1CCC(CCN2CCC(c3c[nH]c4ccccc34)CC2)CC1` [TCMDC-139712] is lower in “% Inhibition” value: 102.1% for the first, 101.8% for the second.

Compared with `COc1cc(C=CC(=O)N2CCC(CCN3CCC(c4c[nH]c5ccccc45)CC3)CC2)cc(OC)c1` [TCMDC-139938], `COc1cc(C=CC(=O)N2CCC(CN3CCC(c4c[nH]c5ccccc45)CC3)CC2)cc(OC)c1` [TCMDC-139945] is lower in “% Inhibition” value: 103.2% for the first, -6.368% for the second.

Compared with `CC(C)c1ccc(C=CC(=O)N2CCC(CCN3CCC(c4c[nH]c5ccccc45)CC3)CC2)cc1` [TCMDC-139942], `O=C(/C=C/c1ccc([N+](=O)[O-])cc1)N1CCC(CCN2CCC(c3c[nH]c4ccccc34)CC2)CC1` [TCMDC-139940] is lower in “% Inhibition” value: 110.7% for the first, -27.66% for the second.

Compared with `COc1cc(NC(=O)N2CCc3ccc(OCCN(C(C)C)C(C)C)cc32)cc(C(F)(F)F)c1` [TCMDC-140251], `CCCC(N)C(=O)NC1CCN(c2c(F)c(N)c3c(=O)c(C(=O)O)cn4c3c2Oc2ccccc2-4)C1` (centres unmarked) [TCMDC-125701] is lower in “% Inhibition” value: 48.14% for the first, 40.26% for the second.

Compared with `CN1CCCC(OC(=O)c2ccccc2)C1` (centres unmarked) [TCMDC-125511], `O=C(C=Cc1ccccc1O)N1CCC(CN2CCC(c3c[nH]c4ccccc34)CC2)CC1` [TCMDC-139912] is lower in “% Inhibition” value: 3.276% for the first, -49.08% for the second.

First: O=C(/C=C/c1ccc(Cl)cc1Cl)N1CCC(CCN2CCC(c3c[nH]c4ccccc34)CC2)CC1 [TCMDC-139711]
Second: O=C(/C=C/c1cc([N+](=O)[O-])ccc1Cl)N1CCC(CCN2CCC(c3c[nH]c4ccccc34)CC2)CC1 [TCMDC-139911]
The “% Inhibition” value of the first is lower: 81.98% for the first, 95.76% for the second.

In the case of `O=C(/C=C/c1cc(F)c(F)cc1F)N1CCC(CN2CCC(c3c[nH]c4ccccc34)CC2)CC1` [TCMDC-140383], the “% Inhibition” value is reported as -20.73%.

From publication PMC4552634, “A New Set of Chemical Starting Points with Plasmodium falciparum Transmission-Blocking Potential for Antimalarial Drug Discovery” (PLoS ONE, 2015)
